{
  "source": "PubChem BioAssay AID2384",
  "about": "(Southern Research Specialized Biocontainment Screening …, 2010)",
  "note": "In all, about 2,300 compounds went through this assay and about 1,100 (48%) were called active. No rule for the calls is given here. The set was probably picked from earlier hits. The list shows a part of the results. Measured potencies and affinities stand elsewhere.",
  "data": [
    {"experiment": "S. typhi counter-screen signal inhibition – fluorescence, 4 h, counter-screen for PhoP regulon inhibitor project, dose response (AID 2384)", "conditions": "S. typhi GFP reporter counter-screen; series mostly up to 150 µM; inhibition: at the top concentration", "values": [
      {"compound": "CCOC(=O)c1c(C)[nH]c(C(=O)CN2C(=O)NC(C)(c3ccc4ccccc4c3)C2=O)c1C", "note": "(stereo not given)", "inhibition": "6.12% (inactive)"},
      {"compound": "CCOC(=O)C(NC(=O)c1cccnc1)(Nc1cccc(C)n1)C(F)(F)F", "note": "(stereo not given)", "inhibition": "-9.61% (inactive)"},
      {"compound": "Nc1[nH]c(=O)ncc1F", "inhibition": "-3.81% (inactive)"},
      {"compound": "COc1ccc(/C=N/NC(=O)c2cccnc2)cc1", "inhibition": "17.4% (inactive)"},
      {"compound": "CCN(CC)Cc1c(C(=O)N/N=C/c2cccc3ccccc23)nnn1-c1nonc1N", "inhibition": "-54.3% (inactive)"},
      {"compound": "O=C(Nc1cccnc1)c1cc(Br)c(Br)s1", "inhibition": "17.9% (inactive)"},
      {"compound": "N#CCC(=O)N/N=C/c1ccccc1Cl", "inhibition": "7.9% (inactive)"},
      {"compound": "O=C(N/N=C/c1cccnc1)c1cccc(Cl)c1", "inhibition": "32.1% (inactive)"},
      {"compound": "CCN(CC)S(=O)(=O)c1cc(NC(=O)C2Cc3ccccc3C(=O)O2)ccc1C", "note": "(stereo not given)", "inhibition": "20.1% (inactive)"},
      {"compound": "Cc1ncc([N+](=O)[O-])n1CC(=O)NC1CCCC1", "inhibition": "7.22% (inactive)"},
      {"compound": "CC(C)C(c1nnnn1Cc1ccccc1)N(CCCO)Cc1cc2cc3c(cc2[nH]c1=O)OCO3", "note": "(stereo not given)", "inhibition": "3.39% (inactive)"},
      {"compound": "COC(=O)c1ccc(CSc2ccc3nnc(-c4ccc(OC)c(OC)c4)n3n2)o1", "inhibition": "-14.4% (inactive)"},
      {"compound": "CCOc1ccc2nnnn2n1", "inhibition": "11.9% (inactive)"},
      {"compound": "Cc1ccsc1/C=N/Nc1ccc(C(=O)O)cc1", "inhibition": "30.1% (inactive)"},
      {"compound": "Cc1ccsc1/C=N/NC(=O)c1ccncc1", "inhibition": "13.8% (inactive)"},
      {"compound": "CCOC(=O)C1Nc2c(F)cc(C)cc2C2c3ccccc3CC12", "note": "(stereo not given)", "inhibition": "2.54% (inactive)"},
      {"compound": "CC1(C)CC(=O)C(C=NCC2CCN(C(=O)Cc3ccccc3)CC2)=C(O)C1", "inhibition": "3.43% (inactive)"},
      {"compound": "Cc1ccc(/C=N/NC(=O)CSc2nc3ccccc3n2C)s1", "inhibition": "12% (inactive)"},
      {"compound": "CC(C)c1ccc(NC(=O)CSc2nnc(-c3ccccn3)n2C)cc1", "inhibition": "-19.7% (inactive)"},
      {"compound": "COc1ccc(NC(=O)CC2Sc3ncnn3C2=O)cc1", "note": "(stereo not given)", "inhibition": "24.8% (inactive)"},
      {"compound": "COc1ccc(CCNC2CCCCC2)cc1", "inhibition": "-14.9% (inactive)"},
      {"compound": "O=Cc1cc(CCC(=O)O)ccc1O", "inhibition": "34.3% (inactive)"},
      {"compound": "CCOC(=O)c1ccc(NC(=O)CSc2nc(N3CCOCC3)nc(N3CCOCC3)n2)cc1", "inhibition": "3.08% (inactive)"},
      {"compound": "CCOC(=O)c1ccc(NC(=O)c2cc3c(s2)CCC3)cc1", "inhibition": "13% (inactive)"},
      {"compound": "CCCCCCOc1ccc(N2C(=O)CC(SC(=NCC)NCC)C2=O)cc1", "note": "(stereo not given)", "inhibition": "-11.7% (inactive)"},
      {"compound": "CCCCOc1ccc(CN2CCC(O)CC2)cc1", "inhibition": "37.8% (inactive)"},
      {"compound": "Cc1cc(C)n2nc(SCn3nnc4ccccc4c3=O)nc2n1", "inhibition": "13.7% (inactive)"},
      {"compound": "Cc1ccc(NC(=O)CSc2ccc(-c3ccco3)nn2)cc1", "inhibition": "29.4% (inactive)"},
      {"compound": "O=C(CCNC(=O)c1ccco1)Nc1cccc(Br)c1", "inhibition": "35% (inactive)"},
      {"compound": "CCC1(CC)C(=O)NC(=O)NC1=Nc1cccc(OC)c1", "inhibition": "-22% (inactive)"},
      {"compound": "Cc1ccc(N2C(N)=C(C#N)C(c3cccnc3)C3=C2CC(C)(C)CC3=O)cc1", "note": "(stereo not given)", "inhibition": "-10.7% (inactive)"},
      {"compound": "C=CCSc1nnc(NC(=O)CSc2nc3ccccc3o2)s1", "inhibition": "21% (inactive)"},
      {"compound": "COc1ccccc1C(=O)NNC1=C(C(=O)C(F)(F)F)CCC1", "inhibition": "36.3% (inactive)"},
      {"compound": "Cc1cc(C)c(-n2nnnc2SC(C)C)c(C)c1", "inhibition": "22.1% (inactive)"},
      {"compound": "COc1cc2c(cc1OC)[C@H](Cc1ccc(O)cc1)NCC2", "inhibition": "26.9% (inactive)"},
      {"compound": "Cc1cccc(N2CCN(C(=O)CCN3C(=S)NC(C)(C)CC3C)CC2)c1C", "note": "(stereo not given)", "inhibition": "-24% (inactive)"},
      {"compound": "COc1cc2c(cc1OC)CN(C(=O)CCCN1C(=O)c3ccccc3C1=O)CC2", "inhibition": "14.8% (inactive)"},
      {"compound": "COc1ccc(C(=O)Oc2cc(C(=S)N3CCOCC3)ccc2OC)cc1", "inhibition": "-14.6% (inactive)"},
      {"compound": "Cc1c(-n2c(SCC(=O)C(C)(C)C)nc3ccccc3c2=O)c(=O)n(-c2ccccc2)n1C", "inhibition": "6.64% (inactive)"},
      {"compound": "NC(=O)c1ccc[n+](CC(=O)c2cccc([N+](=O)[O-])c2)c1", "inhibition": "-22.5% (inactive)"},
      {"compound": "NC(=O)c1cc(C(=O)c2ccc(Cl)cc2Cl)c[nH]1", "inhibition": "36.3% (inactive)"},
      {"compound": "O=Cc1ccc(N2CCCCCC2)cc1", "inhibition": "6.54% (inactive)"},
      {"compound": "CC(C)CN1CCN(Cc2cnc(N3CCOCC3)s2)CC1CCO", "note": "(stereo not given)", "inhibition": "-6.77% (inactive)"},
      {"compound": "O=C1c2ccccc2NC(c2cccc([N+](=O)[O-])c2)N1CCc1ccccc1", "note": "(stereo not given)", "inhibition": "24% (inactive)"},
      {"compound": "CN1C(=O)/C(=C2/C=Cc3ccccc3N2CCCS(=O)(=O)O)SC1=S", "inhibition": "37.2% (inactive)"},
      {"compound": "CCOC(=O)c1nc(C)n(-c2cc(Cl)ccc2Cl)n1", "inhibition": "6.17% (inactive)"},
      {"compound": "COc1ccccc1C1CN(c2ccc(F)cc2F)N=C1c1cccs1", "note": "(stereo not given)", "inhibition": "-4.35% (inactive)"},
      {"compound": "Cc1n[nH]c(=O)nc1NCCc1ccccc1", "inhibition": "3.25% (inactive)"},
      {"compound": "Cc1cccc(OCCSc2nnc(-c3ccoc3C)n2C)c1", "inhibition": "17.9% (inactive)"},
      {"compound": "CC(C)CC(=O)N1CCN(C(=O)CCC2CCCC2)CC1", "inhibition": "10.6% (inactive)"},
      {"compound": "Cc1cccc(NC(=O)C2CCCN2S(=O)(=O)c2ccc3c(c2)n(C)c(=O)c(=O)n3C)c1", "note": "(stereo not given)", "inhibition": "30.3% (inactive)"},
      {"compound": "Cc1cc(=O)oc2ccc(OCC(=O)N3CCC(C)CC3)cc12", "inhibition": "9.4% (inactive)"},
      {"compound": "O=C(COc1ccc(Cl)cc1)N1CCN(C2CCCC2)CC1", "inhibition": "20.5% (inactive)"},
      {"compound": "O=C(Nc1ccc(Cl)cc1)N1CCCN(Cc2ccccc2F)C1", "inhibition": "22.7% (inactive)"},
      {"compound": "O=C(CCN1CCOCC1)Nc1ccccc1", "inhibition": "12.2% (inactive)"},
      {"compound": "O=C(O)COc1ccc(F)cc1Br", "inhibition": "-9.25% (inactive)"},
      {"compound": "O=C(/C=C/c1ccc(Cl)cc1Cl)NCc1ccncc1", "inhibition": "21.3% (inactive)"},
      {"compound": "CCCSc1nc2cc(OC)c(OC)cc2c(=N)n1CCCN1CCOCC1", "inhibition": "13.2% (inactive)"},
      {"compound": "COc1ccccc1Nc1nc(Cl)c(C=O)s1", "inhibition": "28.1% (inactive)"},
      {"compound": "COc1ccccc1-n1nc(C(=O)NCc2ccco2)c2ccccc2c1=O", "inhibition": "-0.37% (inactive)"},
      {"compound": "CC(C)(C)c1nc(SCC(=O)NCc2ccco2)c2ccccc2n1", "inhibition": "-21.9% (inactive)"},
      {"compound": "CC(C)(C)c1ccc(NC(=O)NCc2ccco2)cc1", "inhibition": "-4.75% (inactive)"},
      {"compound": "CCOC(=O)c1cc(-c2ccncc2)nc2c1c(C)nn2-c1ccccn1", "inhibition": "-11.7% (inactive)"},
      {"compound": "COc1cc(C(c2nnnn2C2CCCC2)N2CCN(C)CC2)cc(OC)c1OC", "note": "(stereo not given)", "inhibition": "-10.6% (inactive)"},
      {"compound": "COc1ccc(N=CC2=C(Nc3ccc(OC)cc3)c3c(C)nn(-c4ccccn4)c3CC2)cc1", "inhibition": "19.6% (inactive)"},
      {"compound": "Cc1cc(C)nc(SCC(=O)Nc2sc3c(c2C#N)CCC(C)C3)n1", "note": "(stereo not given)", "inhibition": "20.4% (inactive)"},
      {"compound": "O=C(CSc1ncc(-c2ccc(F)cc2)[nH]1)NCc1ccco1", "inhibition": "-28.9% (inactive)"},
      {"compound": "O=C(CSc1nc2c(c(=O)n1-c1ccc(F)cc1)SCC2)NCc1ccco1", "inhibition": "-2.97% (inactive)"},
      {"compound": "Oc1ccccc1N=Cc1c(O)ccc2oc3c(c12)CCCC3", "inhibition": "7.25% (inactive)"},
      {"compound": "CCCCOc1ccc(C2=NNC(=O)CC2)cc1", "inhibition": "23.2% (inactive)"},
      {"compound": "Cc1c(C(=O)Nc2ccncc2)sc2nc(-c3ccc(F)cc3)cn12", "inhibition": "-1.91% (inactive)"},
      {"compound": "Cc1ccc(C(=O)Nc2ccc3c(c2)ncn3C)cc1", "inhibition": "18.6% (inactive)"},
      {"compound": "Cc1cc(C)c([C@@H]2C[C@H]3CN(C4CCCC4)C(=O)[C@]34CCCN24)c(-n2cccn2)c1", "inhibition": "2.81% (inactive)"},
      {"compound": "O=C(Oc1ccc[nH]c1=O)c1cc([N+](=O)[O-])cc([N+](=O)[O-])c1", "inhibition": "37% (inactive)"},
      {"compound": "Cc1ccc(C)c2[nH]c(=O)c(CN(Cc3cccnc3)C(=S)NCc3ccco3)cc12", "inhibition": "-7.36% (inactive)"}
    ]}
  ]
}
